The text below walks through data of PubChem BioAssay (NCATS).

“And” between values parts separate entries of the source, which are not always exact repeats. Identical values can stand only once. Results filed as inconclusive are left out. The source made the active and inactive calls. Unless noted, the call rests on the fitted dose curve; in most records, active means well fitted curve in the direction sought with a large enough effect; inconclusive means small, poorly fitted or top-dose-only effect, or another doubt; inactive means no such curve, though single readings can be large; an effect the other way counts as inactive or inconclusive.

Test system in the first experiment: not listed separately
The experiment is described as follows: qHTS assay for small molecule activators of the nuclear factor-kappa B (NF-kB) signaling pathway (AID 651749; active means well fitted activation curve with a large enough effect in the signal ratio; the % refers to the signal ratio; further: % of control where 0% means no effect). The conditions noted are these: NF-kB-bla ME-180 cells, beta-lactamase FRET ratio, 16 h; activation: active compounds read high. An outline of the steps:
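ME-180 cells stably carrying a beta-lactamase reporter under an NF-kB response element were exposed to compound or DMSO vehicle for 16 hr at 37C, 5% CO2. Pathway activation was read by FRET, since reporter expression disrupts FRET.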
On to `CC(C)OC(=O)Nc1cccc(Cl)c1`, for which the activation was 0.165% (inactive).

Turning to `CNC(=O)Oc1cccc2c1OC(C)(C)O2`, the activation was -0.841% (inactive).

Regarding `CCS(=O)CCSP(=O)(OC)OC` (stereo not drawn), the activation is -0.59% (inactive).

As to `COP(N)(=O)SC` (stereo not drawn), the activation is 0.304% (inactive) and 1.6% (inactive).

On to `CC(C)(C)C(=O)C(Oc1ccc(Cl)cc1)n1cncn1` (stereo not drawn), for which the activation was -2.3% (inactive) and -1.59% (inactive).

For `CC(C)N1C(=O)c2ccccc2NS1(=O)=O`, the activation was -0.185% (inactive).

For `N#Cc1c(Cl)cccc1Cl`, the activation was -0.285% (inactive).

In the case of `COc1nc(NC(C)C)nc(NC(C)C)n1`, the activation is -2.09% (inactive).

On to `CCc1cccc(C)c1N(C(=O)CCl)C(C)COC` (stereo not drawn), for which the activation was -1.58% (inactive).

`CNC(=O)Oc1ccccc1OC(C)C`: the activation was -2.6% (inactive).

Test system in the next experiment: not listed separately
The experiment is described as follows: qHTS assay for environmental chemicals that activate the Aryl hydrocarbon Receptor (AhR) signaling pathway (AID 651777). Further: % of control where 0% means no effect; nearly all actives have a fitted effect of over 15% in size. Particulars: 1A2-DRE human hepatoma cells, luciferase, 24 h; activation: active compounds read high. Put shortly:
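Reporter gene assay: hepatoma cells with DRE/CYP1A2-luciferase, 24 hr compound incubation at 37 C, 5% CO2, luminescence after One-Glo (30 min, RT).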
On the technique in general: In qHTS, concentration-response curves come from the screen itself.
`CNC(=O)Oc1cccc2c1OC(C)(C)O2`: the activation was 1.33% (inactive).

Consider `CCCCSP(=O)(SCCCC)SCCCC`, for which the activation was -2.91% (inactive).

Consider `CCS(=O)CCSP(=O)(OC)OC` (stereo not drawn), for which the activation is -0.491% (inactive).

Take `COP(N)(=O)SC` (stereo not drawn): the activation was -0.0851% (inactive) and 1.26% (inactive).

Turning to `CC(C)(C)C(=O)C(Oc1ccc(Cl)cc1)n1cncn1` (stereo not drawn), the activation is 6% (inactive).

Regarding `O=C(O)COc1cc(Cl)c(Cl)cc1Cl`, the activation was 0.686% (inactive).

In the case of `CCC(=O)Nc1ccc(Cl)c(Cl)c1`, the activation was 4.76% (inactive).

Turning to `CNC(=O)CSP(=S)(OC)OC`, the activation was 0.301% (inactive) and 4.06% (inactive).

With `N#Cc1c(Cl)cccc1Cl`, the activation is -0.167% (inactive).

Regarding `COc1nc(NC(C)C)nc(NC(C)C)n1`, the activation was -1.56% (inactive).

With `CCc1cccc(C)c1N(C(=O)CCl)C(C)COC` (stereo not drawn), the activation was -0.315% (inactive).

With `CNC(=O)Oc1ccccc1OC(C)C`, the activation was -1.13% (inactive).

For another experiment, the target named is Peroxisome proliferator-activated receptor alpha (Homo sapiens) (UniProt Q07869). The experiment is described as follows: qHTS assay for small molecule agonists of the peroxisome proliferator-activated receptor alpha (PPARalpha) signaling pathway (AID 651778). Further: % of control where 0% means no effect. Particulars: PathHunter PPARalpha complementation, chemiluminescence, 6 h; active compounds read high. Put shortly: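 Cells plated at 2,000/well and held overnight at 37 C, 5% CO2, then compound added by pin tool for 6 hr; after PathHunter detection reagent and 60 min at room temperature, chemiluminescence from enzyme complementation was read.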
Peroxisome proliferator-activated receptor alpha (Homo sapiens), sequence (Q07869 whole entry, looked up): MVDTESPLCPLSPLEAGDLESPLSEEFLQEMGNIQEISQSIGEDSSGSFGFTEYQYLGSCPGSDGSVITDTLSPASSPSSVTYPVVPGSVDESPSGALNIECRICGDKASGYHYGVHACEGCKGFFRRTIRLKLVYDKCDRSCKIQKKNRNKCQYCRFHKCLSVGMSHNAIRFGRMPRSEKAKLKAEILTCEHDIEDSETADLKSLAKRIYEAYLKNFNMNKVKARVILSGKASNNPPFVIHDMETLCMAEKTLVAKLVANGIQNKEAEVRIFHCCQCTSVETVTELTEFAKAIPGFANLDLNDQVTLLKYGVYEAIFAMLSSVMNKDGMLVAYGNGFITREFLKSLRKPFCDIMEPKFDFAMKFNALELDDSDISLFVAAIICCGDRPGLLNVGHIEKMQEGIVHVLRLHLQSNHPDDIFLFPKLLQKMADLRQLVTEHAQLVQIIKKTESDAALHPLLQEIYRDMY
`CC(C)OC(=O)Nc1cccc(Cl)c1`: the max response was -1.91% (inactive).

Consider `CNC(=O)Oc1cccc2c1OC(C)(C)O2`, for which the max response is -1.3% (inactive).

For `CCCCSP(=O)(SCCCC)SCCCC`, the max response is 3.39% (inactive).

As to `CCS(=O)CCSP(=O)(OC)OC` (stereo not drawn), the max response was -0.0185% (inactive).

Take `COP(N)(=O)SC` (stereo not drawn): the max response was -4.83% (inactive) and -1.06% (inactive).

For the compound `CC(C)(C)C(=O)C(Oc1ccc(Cl)cc1)n1cncn1` (stereo not drawn), the max response is 1.14% (inactive) and -0.0791% (inactive).

As to `CC(C)N1C(=O)c2ccccc2NS1(=O)=O`, the max response is -0.187% (inactive).

Consider `O=C(O)COc1cc(Cl)c(Cl)cc1Cl`, for which the max response is -1.8% (inactive).

Take `CCC(=O)Nc1ccc(Cl)c(Cl)c1`: the max response is -0.456% (inactive).

As for `CNC(=O)CSP(=S)(OC)OC`, the max response was -2.63% (inactive) and -0.399% (inactive).

Regarding `N#Cc1c(Cl)cccc1Cl`, the max response is 0.511% (inactive).

As to `COc1nc(NC(C)C)nc(NC(C)C)n1`, the max response was -3.74% (inactive).

As to `CCc1cccc(C)c1N(C(=O)CCl)C(C)COC` (stereo not drawn), the max response is -0.424% (inactive).

With `CNC(=O)Oc1ccccc1OC(C)C`, the max response is 0.062% (inactive).

Test system in another experiment: not listed separately
The experiment is described as follows: qHTS assay for small molecule agonists of the antioxidant response element (ARE) signaling pathway measured by Nrf2-dependant transcriptional activity (AID 720636; active means well fitted curve in the direction sought with a large enough effect in the repeat runs; an effect the other way counts as inactive or inconclusive; further: % of control where 0% means no effect). The conditions noted are these: ARE-luc HepG2, Nrf2 luciferase reporter, 16 h; series mostly up to 92.4 µM. Put shortly: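 Nrf2-dependent transcription is measured in ARE-luc HepG2 cells: compound is applied for 16 hr at 37 C after a 6 hr attachment period, and luciferase activity is quantified by luminescence using ONE-Glo.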
For the compound `CNC(=O)Oc1cccc2c1OC(C)(C)O2`, the result was inactive.

For `CCCCSP(=O)(SCCCC)SCCCC`, the compound was classed as inactive.

For the compound `CCS(=O)CCSP(=O)(OC)OC` (stereo not drawn), the result was inactive.

`COP(N)(=O)SC` (stereo not drawn): the outcome was inactive.

Turning to `CC(C)(C)C(=O)C(Oc1ccc(Cl)cc1)n1cncn1` (stereo not drawn), the result was inactive.

Take `CC(C)N1C(=O)c2ccccc2NS1(=O)=O`: the outcome was inactive.

`O=C(O)COc1cc(Cl)c(Cl)cc1Cl`: the compound was classed as inactive.

On to `CCC(=O)Nc1ccc(Cl)c(Cl)c1`, for which the outcome was inactive.

`CNC(=O)CSP(=S)(OC)OC`: the call was inactive.

As for `N#Cc1c(Cl)cccc1Cl`, the result was inactive.

For `COc1nc(NC(C)C)nc(NC(C)C)n1`, the outcome was inactive.

On to `CNC(=O)Oc1ccccc1OC(C)C`, for which the compound was called inactive.

Test system in another experiment: not listed separately
The experiment is described as follows: qHTS assay for small molecule agonists of the antioxidant response element (ARE) signaling pathway measured by Nrf2-dependant transcriptional activity - cell viability counter screen (AID 720653; active means well fitted curve in the direction sought with a large enough effect in the repeat runs; an effect the other way counts as inactive or inconclusive; further: on the % scale 0 is the no-effect control and ±100 the full control effect). Particulars: ARE-bla HepG2 viability, CellTiter-Glo ATP luminescence, 16 h; active compounds read low. An outline of the steps:
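ARE-bla HepG2 cells (2,000/well) rested 5 hrs at 37C/5% CO2, then exposed to compounds in DMSO for 16 hrs. Viability was read in the same wells as intracellular ATP by luminescence, 30 min at room temperature after reagent addition.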
With `CC(C)OC(=O)Nc1cccc(Cl)c1`, the max response is -10.2% (inactive).

For the compound `CNC(=O)Oc1cccc2c1OC(C)(C)O2`, the max response was -5.36% (inactive).

Turning to `CCS(=O)CCSP(=O)(OC)OC` (stereo not drawn), the max response is -6.55% (inactive).

Consider `COP(N)(=O)SC` (stereo not drawn), for which the max response is 9.18% (inactive) and -6.05% (inactive).

For the compound `O=C(O)COc1cc(Cl)c(Cl)cc1Cl`, the max response was -9.62% (inactive).

For the compound `CCC(=O)Nc1ccc(Cl)c(Cl)c1`, the max response is -7.64% (inactive).

Consider `CNC(=O)CSP(=S)(OC)OC`, for which the max response was -1.41% (inactive) and -0.459% (inactive).

For the compound `N#Cc1c(Cl)cccc1Cl`, the max response is 0.251% (inactive).

In the case of `COc1nc(NC(C)C)nc(NC(C)C)n1`, the max response was 5.54% (inactive).

As to `CCc1cccc(C)c1N(C(=O)CCl)C(C)COC` (stereo not drawn), the max response was -0.37% (inactive).

Regarding `CNC(=O)Oc1ccccc1OC(C)C`, the max response is -4.9% (inactive).

Test system in another experiment: not listed separately
The experiment is described as follows: qHTS assay for cell viability of HEK293 cells (AID 743288). Further: on the % scale 0 is the no-effect control and ±100 the full control effect; nearly all actives have a fitted effect of over 50% in size. The conditions noted are these: ATP luminescence (CellTiter-Glo), 18 h; max response: active compounds read low. Put shortly:
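Luminescent ATP quantitation served as the viability read-out. Cells (parental HEK293, 2,000/well) received compounds after at least 5 h at 37 C and were exposed for 18 h before a 30 min room-temperature reagent step.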
As for `CC(C)OC(=O)Nc1cccc(Cl)c1`, the max response was -6.02% (inactive).

For the compound `CNC(=O)Oc1cccc2c1OC(C)(C)O2`, the max response is -19.8% (inactive).

Turning to `CCCCSP(=O)(SCCCC)SCCCC`, the max response was -3.57% (inactive).

Take `CCS(=O)CCSP(=O)(OC)OC` (stereo not drawn): the max response was -4.96% (inactive).

As to `COP(N)(=O)SC` (stereo not drawn), the max response is -4.36% (inactive) and -1.51% (inactive).

`CC(C)(C)C(=O)C(Oc1ccc(Cl)cc1)n1cncn1` (stereo not drawn): the max response was -10.8% (inactive) and -21.2% (inactive).

`CC(C)N1C(=O)c2ccccc2NS1(=O)=O`: the max response is -4.24% (inactive).

Regarding `O=C(O)COc1cc(Cl)c(Cl)cc1Cl`, the max response is -0.339% (inactive).

On to `CCC(=O)Nc1ccc(Cl)c(Cl)c1`, for which the max response was 1.17% (inactive).

As to `CNC(=O)CSP(=S)(OC)OC`, the max response was -6.64% (inactive) and -7.96% (inactive).

With `N#Cc1c(Cl)cccc1Cl`, the max response was 0.0704% (inactive).

As to `COc1nc(NC(C)C)nc(NC(C)C)n1`, the max response is -7.69% (inactive).

For the compound `CCc1cccc(C)c1N(C(=O)CCl)C(C)COC` (stereo not drawn), the max response was -14.8% (inactive).

`CNC(=O)Oc1ccccc1OC(C)C`: the max response is -6.22% (inactive).
